Our source for the composite z-score and composite Z-score values is PubChem BioAssay.

The structures appear in SMILES notation. Active and inactive are the calls of the source.

One assay concerns the target Albumin (Bos taurus) (UniProt P02769). In words: compounds binding labelled BSA control protein – biochemical, small-molecule microarray, Alexa647 label, 635/667 nm fluorescence, artefact control for SMM control protein annotation, profiling panel (AID 1118).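 Note: score merges 667 nm emission intensity and signal-to-noise per printed compound spot.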 The following applies: BSA-A647 binding, fluorescence 635 nm, higher = more signal.
The nature of assay [1]: probe aXIP binding to arrayed compounds – biochemical, NeuroSMM set, 635/667 nm fluorescence, primary screen (AID 1119).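 Note: probe is the protein aXip251-270 applied at 1 µg/mL to compound-printed slides; binding of probe to printed compounds measured as 667 nm fluorescence plus signal to noise.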 The conditions noted are these: small-molecule microarray, higher = more signal, called active from +8 up or from −8 down.
Assay [2] is described as follows: probe aNOTCH3 binding on compound microarray – biochemical, small-molecule microarray, 635/667 nm fluorescence, primary screen (AID 1120).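 Note: probe is a biotin-tagged antibody raised against NOTCH3 rather than NOTCH3 protein; score merges spot fluorescence near 667 nm with spot signal to noise.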 The following applies: higher = more signal.
Assay [3] is described as follows: probe aNOTCH2 binding on compound microarray – biochemical, small-molecule microarray, 635/667 nm fluorescence, primary screen (AID 1121).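 Note: score merges feature fluorescence read at 667 nm with its signal to noise.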 The following applies: higher = more signal.
For assay [4], the target named is Carbonic anhydrase 2 (Homo sapiens) (UniProt P00918). As to the kind of experiment: compounds binding carbonic anhydrase 2 – biochemical, small-molecule microarray, Alexa647-labelled CAII, profiling panel (AID 1122). The conditions noted are these: CAII-A647 binding fluorescence, higher = more signal.
A short description of assay [5]: COS7 lysate on small-molecule microarray, probe aHis, 635 nm (AID 1123).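 Note: z-score combines 667nm fluorescence intensity with signal-to-noise per printed compound spot.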 The conditions noted are these: COS7 cell lysate, fluorescence, higher = more signal.
Assay [6] in a line: probe aLAP1 signal on lysate-treated microarray – cell lysate, small-molecule microarray, COS7 lysate, primary screen (AID 1124).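 Note: lysate comes from COS7 cells expressing LAP1 and is applied at 0.3 µg/mL; score merges spot fluorescence near 667 nm with signal-to-noise over triplicate slides.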 The conditions noted are these: probe aLAP1, fluorescence, higher = more signal.
The next assay concerns Sam68 (KHDRBS1). In words: compounds binding KHDRBS1 protein – biochemical, small-molecule microarray, 635 nm fluorescence, primary screen (AID 1125).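 Note: score merges 667 nm channel intensity with signal to noise over triplicate slides.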 The conditions noted are these: higher = more signal.
For assay [7], the system named is Chordin-like protein 2 (CHRDL2). As to the kind of experiment: compounds binding chordin-like 2 – biochemical, small-molecule microarray, 635 nm fluorescence, primary screen (AID 1126).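 Note: printed compound slides probed with Chrdl2 protein at 4 µg/mL for 1 h at 4 C; score merges 667 nm emission intensity with signal to noise over three replicate slides.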 The following applies: fluorescence 635 nm, higher = more signal.
Assay [8] has as its target Concanavalin-A (Canavalia ensiformis) (UniProt P02866). In words: compounds binding concanavalin A lectin – biochemical, small-molecule microarray, Alexa647 label, 635 nm, artefact control for SMM control protein annotation, primary screen (AID 1127).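 Note: z combines 667 nm emission intensity with signal-to-noise across three replicate slides.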 The following applies: ConA-A647 binding fluorescence, higher = more signal.

Sequence of Concanavalin-A (Canavalia ensiformis) (P02866 whole entry, looked up): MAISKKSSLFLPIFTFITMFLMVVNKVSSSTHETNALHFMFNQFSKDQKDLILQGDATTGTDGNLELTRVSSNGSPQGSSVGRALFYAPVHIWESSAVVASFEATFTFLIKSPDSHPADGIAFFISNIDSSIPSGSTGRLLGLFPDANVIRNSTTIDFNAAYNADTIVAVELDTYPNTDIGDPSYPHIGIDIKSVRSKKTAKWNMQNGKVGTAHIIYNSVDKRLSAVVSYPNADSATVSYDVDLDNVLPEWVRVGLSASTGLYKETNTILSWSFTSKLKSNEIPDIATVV
Sequence of Albumin (Bos taurus) (P02769 whole entry, looked up): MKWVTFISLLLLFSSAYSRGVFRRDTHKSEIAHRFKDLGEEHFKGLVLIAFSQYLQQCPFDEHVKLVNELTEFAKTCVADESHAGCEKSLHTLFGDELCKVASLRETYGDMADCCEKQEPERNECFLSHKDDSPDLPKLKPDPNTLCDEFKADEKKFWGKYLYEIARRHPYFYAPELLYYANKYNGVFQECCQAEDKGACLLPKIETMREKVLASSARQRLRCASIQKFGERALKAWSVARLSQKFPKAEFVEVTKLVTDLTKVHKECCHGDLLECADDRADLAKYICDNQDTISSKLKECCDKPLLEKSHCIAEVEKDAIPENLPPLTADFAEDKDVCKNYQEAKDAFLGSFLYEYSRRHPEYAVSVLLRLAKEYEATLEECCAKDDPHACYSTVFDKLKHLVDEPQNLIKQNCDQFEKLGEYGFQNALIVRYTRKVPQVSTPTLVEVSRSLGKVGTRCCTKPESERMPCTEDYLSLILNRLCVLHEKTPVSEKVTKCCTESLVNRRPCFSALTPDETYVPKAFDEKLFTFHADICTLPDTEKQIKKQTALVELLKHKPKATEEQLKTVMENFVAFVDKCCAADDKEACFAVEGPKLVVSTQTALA

For `O=C1C[C@@H](O)[C@@H](O)[C@@H]2[C@@H]3C(=O)N(c4ccc(F)cc4F)C(=O)[C@@H]3CC[C@@H]12`, the composite z-score with Albumin (Bos taurus) is 0.129; in assay [2], -0.0631; in assay [3], -0.118; in assay [4], 0.234; in assay [5] it was -0.344; in assay [6], 0.495. Further, the figures for the composite z-score (in the assay with Sam68 (KHDRBS1); in assay [7]; in assay [8]) were 0.236, 0.65 and -0.397, respectively. In addition, the composite Z-score in assay [1] is -0.521 (inactive).
As for `CCOC(=O)[C@H](CC(C)C)NC(=O)CCC1CC(OC(=O)NCCc2ccc(F)cc2)CC2(CCCC(COC(=O)NCc3ccccc3)O2)O1` (stereo not given in full), the composite z-score in the assay with Albumin (Bos taurus) was 0.173; in assay [2], 0.257; in assay [3], -0.131; in [4], 0.274; in assay [5], 1.27; in [6], 0.362. In addition, the composite z-score in the assay on Sam68 (KHDRBS1) was 1.14; in assay [7], 0.623; in assay [8], 0.754. The composite Z-score in assay [1] was -0.0657 (inactive).
For `CO[C@H]1COC(=O)[C@@H]2CCCN2C(=O)[C@@H](C)COC(=O)CC=C[C@@H]1C`, the composite z-score in the assay with Albumin (Bos taurus) was -0.414; in assay [2], -0.0647; in assay [3], -0.0907; in assay [4], -0.329; in assay [5], -0.641; in [6], 0.359. Also, the composite z-score in the assay with Sam68 (KHDRBS1) came to 0.474; in assay [7], 1.4; in [8] it was 0.75. Further, the composite Z-score in assay [1] was -0.275 (inactive).
As to `C[C@@H](c1ccccc1)N1C(=O)[C@H]2[C@H]3[C@H](O)[C@H](O)CC(=NNC(=O)OCc4ccccc4)[C@H]3CC[C@H]2C1=O`, the composite z-score is 0.3 in the assay with Albumin (Bos taurus); -0.046 in [2]; -0.0978 in assay [3]; -0.112 in [4]; 0.947 in assay [5]; 0.221 in assay [6]. Also, the composite z-score in the assay on Sam68 (KHDRBS1) was -0.495; in assay [7] it was 0.13; in assay [8] it was 0.0811. Besides, in assay [1], the composite Z-score was 0.281 (inactive).
In the case of `CCOC(=O)[C@H](Cc1ccccc1)NC(=O)CCC1CC(OC(=O)NCc2ccc3c(c2)OCO3)CC2(CCCC(COC(=O)NCc3ccccc3)O2)O1` (stereo not given in full), the composite z-score with Albumin (Bos taurus) was 0.3; in assay [2], 0.0437; in assay [3], -0.0728; in [4] it was 0.373; in assay [5], 0.248; in assay [6], 0.0766. The results for the composite z-score (with Sam68 (KHDRBS1); in assay [7]; in assay [8]) were 1.06, 0.261 and 0.915, respectively. In addition, the composite Z-score in assay [1] was 0.255 (inactive).
Regarding `CCOC(=O)C[C@H]1[C@H](OC(=O)c2cc3ccccc3oc2=O)[C@@H](NC(=O)c2ccc3ccccc3n2)c2cc(OCCCO)ccc2N1C(=O)c1ccccc1`, the composite z-score in the assay with Albumin (Bos taurus) was 0.328; in [2], 0.154; in assay [3] it was -0.0424; in assay [4], 0.639; in assay [5], 0.476; in assay [6], 0.668. Also, the composite z-score with Sam68 (KHDRBS1) turned out to be 0.604; in [7], 0.789; in assay [8], 0.728. In addition, in [1], the composite Z-score was 0.946 (inactive).
For `COC(=O)[C@]1(CO)N=C(c2ccc(OCCCO)cc2)O[C@@H]1c1ccccc1N=[N+]=[N-]`, the composite z-score was -1.02 in the assay with Albumin (Bos taurus); -0.112 in assay [2]; -0.0629 in [3]; 0.771 in assay [4]; 4.01 in [5]; 0.758 in assay [6]. The composite z-score in the assay on Sam68 (KHDRBS1) is 1.29; in [7] it was 0.94; in assay [8], 0.545. Moreover, the composite Z-score in assay [1] was 1.73 (inactive).
On to `CC(C)=NOCc1cccc(-c2cc(-c3ccccc3)no2)c1`, for which the composite z-score in the assay with Albumin (Bos taurus) was -0.0583; in assay [2], 0.062; in assay [3], -0.203; in assay [4], 0.257; in [5], 0.686; in assay [6], 0.0499. The results for the composite z-score (in the assay on Sam68 (KHDRBS1); in assay [7]; in [8]) were 1, 0.564 and 1.02, respectively. In assay [1], the composite Z-score is 0.123 (inactive).
Regarding `CN1C(=O)C2C=CC(C(O)C(c3ccccc3)c3ccccc3)N(NC(=O)OC(C)(C)C)C2C1=O` (stereo not given), the composite z-score in the assay with Albumin (Bos taurus) is 1.03; in assay [2], 0.687; in [3] it was 0.498; in assay [4], 0.793; in assay [5], 3.42; in assay [6] it was 1. Further, the results for the composite z-score (with Sam68 (KHDRBS1); in assay [7]; in [8]) were 1.33, 0.0789 and 1.19, respectively. Besides, the composite Z-score in assay [1] was 1.84 (inactive).
Regarding `COC(=O)[C@@H]1CC[C@H](C)[C@@H](c2ccc(C)cc2)N1C(=O)c1ccc(C=NOC(C)CN2CCCCc3nc(C)c(C)cc32)cc1` (stereo not given in full), the composite z-score is 0.594 with Albumin (Bos taurus); 0.0916 in assay [2]; -0.0707 in [3]; -0.0862 in assay [4]; 0.125 in assay [5]; 0.388 in assay [6]. In addition, the composite z-score in the assay with Sam68 (KHDRBS1) came to 0.0689; in assay [7], 0.62; in [8], 0.951. For the same compound, in assay [1], the composite Z-score is -0.317 (inactive).
For the compound `CCc1cc2c(nc1CC)CCN(CCC(C)=NOC(C)CN1CCCc3nc(C)c(C)cc31)C2` (stereo not given), the composite z-score came out at 0.263 with Albumin (Bos taurus); 0.724 in assay [2]; 0.271 in assay [3]; 0.461 in assay [4]; 1.18 in assay [5]; 0.0412 in [6]. Besides, the values for the composite z-score (in the assay with Sam68 (KHDRBS1); in assay [7]; in assay [8]) were 1.29, 0.726 and 0.952, respectively. Moreover, in assay [1], the composite Z-score was 1.74 (inactive).
As for `C=CCOC(=O)[C@H]1[C@@H]2C(=O)O[C@@H](c3ccccc3)[C@@H](c3ccccc3)N2[C@@H](c2ccc(OCCOC(=O)[C@H]3C[C@H]4C(=O)N[C@@H](Cc5ccccc5)C(=O)N4[C@H]3c3ccc(O)cc3)cc2)[C@]12C(=O)Nc1ccccc12`, the composite z-score was -0.757 in the assay with Albumin (Bos taurus); -0.0932 in assay [2]; -0.131 in [3]; 0.553 in assay [4]; 1.71 in [5]; 0.832 in assay [6]. Further, the composite z-score in the assay with Sam68 (KHDRBS1) amounted to 1.31; in [7], 1.38; in assay [8] it was 1.16. Besides, the composite Z-score in [1] is 0.89 (inactive).
In the case of `CC(C)NC(=O)[C@@H]1c2ccccc2C(=O)N(CC23CC4CC(CC(C4)C2)C3)[C@H]1c1ccc(CO)cc1`, the composite z-score was 0.283 in the assay with Albumin (Bos taurus); 0.106 in [2]; -0.125 in [3]; 0.25 in [4]; 1.65 in assay [5]; 0.397 in assay [6]. Besides, the composite z-score in the assay with Sam68 (KHDRBS1) was found to be 1.3; in [7] it was 0.533; in [8] it was 1.08. In addition, the composite Z-score in [1] is -0.178 (inactive).
With `C=CCC(OC(C)=O)[C@@H]1[C@@H](N(Cc2cc3ccccc3o2)C(=O)Cc2ccc(F)cc2)c2cc(OCCCO)ccc2N1C(=O)Cc1ccc(OC)cc1` (stereo not given in full), the composite z-score with Albumin (Bos taurus) was 0.323; in assay [2] it was -0.0932; in assay [3] it was -0.178; in assay [4] it was -0.446; in [5] it was -0.372; in assay [6], -0.374. The composite z-score in the assay on Sam68 (KHDRBS1) was -0.243; in assay [7], 0.448; in [8], -0.437. In addition, the composite Z-score in [1] is -0.353 (inactive).
